In ChEMBL document CHEMBL3988442, “University of Dundee, Small-Polar-MMV Screening Library” (2021):
Among all 53,000 compounds or so, about 900 (1.7%) showed an effect of 50% or more. Many of the other results were omitted from the sample, so strong results are more common in it than they were.

These compounds were tested on Mycobacterium tuberculosis (assay: Cornell - Phenotypic assay to identify agents that inhibit growth of Mycobacterium tuberculosis). Settings: 10 mM as filed; unlikely as a test dose.
Type: functional
Parameters: scale not given: direction of the effect not stated beside the values

| SMILES | Percent Effect |
| --- | --- |
| CC(C)c1noc(C2CCN(C(=O)C3CCCO3)CC2)n1 (stereo unspecified) | 4.846% |
| CCn1cc(CN2CCCN(C(=O)CCc3ccccc3)CC2)cn1 | -0.8409% |
| O=C(CN1CCC2(CC1)NC(=O)c1cc(Br)ccc1N2)NC1CC1 | -67.58% |
| N[C@H]1CC[C@@H](n2cc(C(=O)NC3COc4ccccc43)nn2)CC1 (stereo partly specified) | 8.791% |
| CN(C)c1ncc(NC(=O)N2CCC(CN3CCCC3)C2)cn1 (stereo unspecified) | -23.44% |
| Cc1cc(NC(=O)Cc2ccccc2O)cnc1N1CCCCC1 | 28.35% |
| O=C(NC1CCC1)C1=NOC2(CCN(Cc3ccccc3)C2)C1 (stereo unspecified) | -9.005% |
| CN(Cc1cccnc1)[C@@H]1CN(c2ccccn2)[C@@H]2CCCO[C@H]12 | 3.977% |
| Cn1nc(CN2CCCN(C3CCCC3)CC2)c2c(Cl)cccc21 | 60.03% |
| Cn1ncc2c(NCCOCc3ccccc3)nc(C3CCCC3)nc21 | 58.05% |
| O=C(NCc1ccccn1)[C@@]12CCO[C@@H]1CCN(Cc1ccccn1)C2.O=C(O)C(F)(F)F.O=C(O)C(F)(F)F.O=C(O)C(F)(F)F | -14.31% |
| COCC1CCN(C(=O)c2cn(Cc3cccc(C(F)(F)F)c3)nn2)C1 (stereo unspecified) | 30.37% |
| COc1ccc2c(c1)OCC(CNc1cc(N)nc(SC)n1)C2 (stereo unspecified) | 106.6% |
| Cc1nc(-c2ccncc2)ncc1C(C)NC(=O)CN1CCOC1=O (stereo unspecified) | -51.46% |
| CS(=O)(=O)NCc1ncn2c1CN(C(=O)C1CCCO1)CCC2 (stereo unspecified) | 5.323% |
| Cc1noc(NC(=O)c2ccc(C)c(F)c2)n1 | 108.6% |
| Nc1ncc(-c2ccc(Cl)cc2)c(C2CCCNC2)n1 (stereo unspecified) | -8.441% |
| Cc1nn(C)c(C)c1CC(=O)N1CCCC(CNS(C)(=O)=O)C1 (stereo unspecified) | -13.44% |
| Cc1ncsc1CNc1cccc(OCCN2CCCC2)c1 | 16.77% |
| Cc1ncccc1CNCC1CCN(CC(C)O)CC1 (stereo unspecified) | -13.7% |
| Cc1ccc(NC(=O)Cn2cc(I)cn2)cc1 | 2.116% |
| Cc1ccc(-c2ccccc2CC2(C(=O)NC(C)C)CCCNC2)cc1 (stereo unspecified) | 60.07% |

| SMILES | Percent Effect |
| --- | --- |
| Cn1cc(CN2CCCCC2c2ccc(-c3cnn(C)c3)nc2)cn1 (stereo unspecified) | 0.8308% |
| Cc1cc(C(C)(O)CNC(=O)c2ccc(Br)o2)c(C)o1 (stereo unspecified) | 53.63% |
| Cc1noc(CN(Cc2ccc3c(c2)OCO3)C2CCCC2)n1 | 4.979% |
| CCn1cnnc1C1CCN(C(=O)c2cccc(C)c2C)CC1 | -30.53% |
| Cc1cc(C)n(C2CCCN(C(=O)c3ccc(N(C)C)nc3)C2)n1 (stereo unspecified) | -19.67% |
| Cc1nnc([C@@]23CCO[C@@H]2CCN(Cc2ccc4c(c2)OCO4)C3)o1 | -5.266% |
| COc1ccc(CNC(=O)Nc2ccc(S(=O)(=O)C(F)F)cc2)cc1 | 13.14% |
| CC(=O)N1CCO[C@@H]2CN(S(=O)(=O)c3ccc(C)cc3)CC[C@@H]2C1 | -25.36% |
| Cc1cc(N(C)CC2COc3ccccc3O2)nc(N)n1 (stereo unspecified) | 18.45% |
| O=C(c1cc(COc2ccc3c(c2)OCO3)[nH]n1)N1CCCC1 | 105.4% |
| CNC(=O)N1CCC(=Cc2ccccc2)CC1 | 50.2% |
| CNc1ccnc(NCC(=O)Nc2cc(C)ccc2OC)n1 | -15.75% |
| COCC1CN(Cc2ccc(OC)cc2)Cc2nn(C)cc21.O=C(O)C(F)(F)F (stereo unspecified) | 102.7% |
| Cc1cccc(CNC(=O)CC2CCN(C(=O)C(C)C)CC2)n1 | -31.48% |
| O=C1NCC(C(=O)Nc2ncc(Cc3ccccc3)s2)N1 (stereo unspecified) | -21.97% |
| CN1CCN(CC(CC(=O)Nc2ccc(Cl)cc2)C(=O)O)CC1 (stereo unspecified) | 46.61% |
| Cc1cc(C)c(C(=O)N(C)CCN(C)C(=O)OC(C)(C)C)[nH]1 | 68.36% |
| COc1ccc2nnc(C(=O)NCC3CCCC3)nc2c1 | 39.03% |
| COc1cc(CN2CCCC2)ccc1OC12CCCN(CC1)C2 (stereo unspecified) | 6.74% |
| CCC1CNCc2cc3c(OC)ccc(OC)c3nc2O1 (stereo unspecified) | 6.248% |
| COc1cccc(CCC(=O)Nc2c(C)nn(C)c2C)c1OC | -11.78% |
| COc1ccccc1-c1nnc2n1NC(N)=C(C#N)S2 | 6.444% |

| SMILES | Percent Effect |
| --- | --- |
| Cc1noc(C)c1CNC(=O)Nc1ccc(N2CCSCC2)cc1 | 104.5% |
| COc1ccc(Cl)cc1CCNC(=O)NCc1noc(C)n1 | 15.04% |
| COc1ccccc1NCC(=O)NCc1scnc1C | 3.418% |
| COc1ccc(C2CC(=O)Nc3nc(N4CCOCC4)sc32)c(OC)c1 (stereo unspecified) | 45.08% |
| N[C@@H]1CCC[C@@H](Oc2ccc(F)cc2Oc2ccccc2)[C@@H]1O | -14.7% |
| Cc1nc2c(Nc3ccc(C#N)cc3)nc(N)nc2n1C | 2.918% |
| Cc1ccc(CC(=O)NC(C)C(=O)N2CCS(=O)(=O)CC2)s1 (stereo unspecified) | 63.58% |
| Cn1ccc(NC(=O)Cc2ccccc2F)n1 | -2.791% |
| CCC(=O)N1CCCCC1c1nc(O)c2c(n1)CN(S(=O)(=O)CC)CC2 (stereo unspecified) | 9.253% |
| CC(C)c1nc(C2CCCN2CCc2ccccn2)no1 (stereo unspecified) | -3.374% |
| Cc1cc(C(F)(F)F)nc(CNc2cc(C)nc3cc(C)nn23)n1 | 13.97% |
| CS(=O)(=O)N1CCN(C(=O)c2cc(-c3ccco3)cs2)CC1 | 10.89% |
| CCc1ccc(C(COC)NC(=O)c2ccsc2)o1 (stereo unspecified) | 37.56% |
| Cc1nnc(CN(Cc2ccccc2Br)C2CC2)o1 | 42.91% |
| CS(=O)(=O)c1ccc(NCC2CCCO2)c(S(C)(=O)=O)c1 (stereo unspecified) | -21.42% |
| CO[C@@H]1CCN(Cc2nccs2)C[C@@H]1Cc1cccc(C)c1.O=C(O)C(F)(F)F | 58.64% |
| NC(=O)C1CCN(c2nccc(-c3c[nH]nc3C3CCCCC3)n2)CC1 | 12.19% |
| Cc1cnc(CCNC(=O)NCCc2ccc(O)cc2)s1 | 16.98% |
| Cc1cc(NCCNS(=O)(=O)c2cn(C)nc2C)c2ccccc2n1 | 11.79% |
| COc1cc(CNCc2ccc(C(C)O)cc2)cc2c1OCO2 (stereo unspecified) | 3.367% |
| Cc1nc(-c2cccc(N3CCC(N4CCCC4)CC3)c2)cs1 | 50.87% |
| CC(C)CCC(=O)N(C)CC(=O)Nc1ccc(Br)cn1 | -12.94% |
